Results: PubChem BioAssay (NCATS)
Records with an inconclusive call do not appear. A number with no mark means an inactive call. Calls of active or inactive are those of the source. The call rests on the fitted dose curve; in most records, active means well fitted cell-killing curve with a large enough effect; inconclusive means small, poorly fitted or top-dose-only effect, or effect the other way; inactive means no such curve, though single readings can be large or run the other way.

Experiment: Quantitative High-Throughput drug screen in 47 multiple myeloma cell lines against the NCATS MIPE library collection: OPM2_DSMZ cell viability assay (AID 1919872); further: nearly all actives have a fitted effect of over 30% in size
Conditions: OPM2 myeloma viability, CellTiter-Glo ATP luminescence, 48 h; series mostly up to 45.8 µM; viability (% of DMSO): at the top concentration
Text: PI: Beverly A. Mock Ph.D.
Laboratory of Cancer Biology and Genetics,
Center for Cancer Research, National Cancer Institute,
National Institute of Health, Bethesda, Maryland
Drug resistance and disease progression are common in multiple myeloma (MM) patients, underscoring the need for new therapeutic combinations. […] We hypothesized that effective combinations would reduce MYC expression and enhance p16 activity. […] These preclinical data identify potentially useful drug combinations for evaluation in drug-resistant MM and reveal potential mechanisms of combined drug sensitivity.
Described herein is the primary MIPE qHTS used to cherrypick compounds. Validated compounds were then further tested for potential synergistic activiy.
[1] Peat TJ, Gaikwad SM, Dubois W, Gyabaah-Kessie N, Zhang S, Gorjifard S, Phyo Z, Andres M, Hughitt VK, Simpson RM, Miller MA, Girvin AT, Taylor A, Williams D, D'Antonio N, Zhang Y, Rajagopalan A, Flietner E, Wilson K, Zhang X, Shinn P, Klumpp-Thomas C, McKnight C, Itkin Z, Chen L, Kazandijian D, Zhang J, Michalowski AM, Simmons JK, Keats J, Thomas CJ, Mock BA. Drug combinations identified by high-throughput screening promote cell cycle transition and upregulate Smad pathways in myeloma. Cancer Lett. 2023 Aug 1;568:216284. doi: 10.1016/j.canlet.2023.216284. Epub 2023 Jun 24. PMID: 37356470; PMCID: PMC10408729.
SEQUENCE No. (e.g., 1, 2, 3, etc.); […] (e.g., Cells, Incubation, Reagent, etc.); VALUE and DESCRIPTION.
1; Cells; 5 uL; white, solid bottom 1536-well Greiner assay plate.
2; Compounds; 23 nL; Kalypsis pin tool (Wako USA) equipped with a 1536-well pin head to transfer to the assay plates.
3; Incubation; 48 hours; 37C incubation.
4; Reagent;5uL; CellTiter Glo (Promega).
5; Detector; 425V; Luminescence; Viewlux PerkinElmer.
NOTES (numbers refer to Sequence numbers above)
1. The cell-based screening methods employed in this study were like those previously published. Briefly, the corresponding myeloma cell lines were screened in 1,536-well plates with 500 cells, 5-uL per well for inhibition of cell viability (assessed by measuring ATP levels with CellTiterGlo).
2. NCATS MIPE 4.0 library of approved and investigational drugs were added using the Kalypsis pin tool. Wells treated with DMSO only for 100% viability and media only wells for 0% viability were used as controls.
3. The assay plates were covered and incubated for 48 hours in a 37C, 5% CO2 incubator with controlled humidity.
4. After 48 hours, CellTilter-GloTM luminescent substrate mix (Promega) reagent was added to the assay plate and plates we incubated for 5 min at room temperature.
5. Signal was measured as median relative luminescence units on a ViewLux (PerkinElmer) multiplate reader.
[1] Heske CM, Davis MI, Baumgart JT, Wilson K, Gormally MV, Chen L, Zhang X, Ceribelli M, Duveau DY, Guha R, Ferrer M, Arnaldez FI, Ji J, Tran HL, Zhang Y, Mendoza A, Helman LJ, Thomas CJ. Matrix Screen Identifies Synergistic Combination of PARP Inhibitors and Nicotinamide Phosphoribosyltransferase (NAMPT) Inhibitors in Ewing Sarcoma. Clin Cancer Res. 2017 Dec 1;23(23):7301-7311. doi: 10.1158/1078-0432.CCR-17-1121. Epub 2017 Sep 12. PMID: 28899971; PMCID: PMC6636827.
Potency means the concentration at half of the fitted maximal effect.

| Structure (SMILES) | Potency | viability (% of DMSO) |
| --- | --- | --- |
| C[C@H](NCc1ccc2c(c1)nc(NC(=O)c1ccc(-c3cn[nH]c3)s1)n2CCc1ccccc1)C(C)(C)C | 2090 nM (active) | – |
| CC1(C)O[C@@H]2C[C@H]3[C@@H]4CCC5=CC(=O)C=C[C@]5(C)[C@@H]4[C@@H](O)C[C@]3(C)[C@]2(C(=O)CO)O1 | – | 110% |
| CC(C)[C@H](CO)Nc1nc(Nc2cccc(Cl)c2)c2ncn(C(C)C)c2n1 | 20900 nM (active) | – |
| Nc1nc(=O)n([C@H]2C[C@H](O)[C@@H](CO)O2)cc1F | – | 99% |
| CC(C)C[C@H](NC(=O)CNC(=O)c1cc(Cl)ccc1Cl)B1OC(=O)CC(CC(=O)O)(C(=O)O)O1 (stereo not given in full) | 132 nM (active) | – |
| C=C(C)[C@@H]1CC[C@]2(C)CC[C@]3(C)[C@H](CC[C@@H]4[C@@]5(C)CC[C@H](O)C(C)(C)[C@H]5CC[C@]43C)[C@@H]12 | – | 89.8% |
| CC(=O)C1=C(O)C=C2Oc3c(C(C)=O)c(O)c(C)c(O)c3C2(C)C1=O (stereo not given) | – | 112% |
| CN1CCCN(C(=O)c2cccc(-c3ccc(C=C4C(=O)Nc5ccc(Cl)cc54)o3)c2)CC1 | 23500 nM (active) | – |
| Cc1cncc2cccc(S(=O)(=O)N3CCCN(C(=O)CN)C[C@@H]3C)c12 | – | 85.7% |
| NC(=O)c1ncn([C@@H]2O[C@H](CO)[C@@H](O)[C@@H]2O)c1N | – | 116% |
| CNC(=O)Nc1ccc(-c2nc(N3CC4CCC(C3)O4)c3cnn(C4CCC5(CC4)OCCO5)c3n2)cc1 | 20.9 nM (active) | – |
| CN(CC(=O)N(Cc1ccc(C2CCCCC2)cc1)c1ccc(C(=O)O)c(O)c1)S(=O)(=O)c1c(F)c(F)c(F)c(F)c1F | 23500 nM (active) | – |
| Cc1cnn(C)c1C(=O)Nc1cc(Nc2ccc3c(C=Cc4ccccn4)n[nH]c3c2)ccc1F | 18700 nM (active) | – |
| COc1cc(OC)c(NC(=O)Nc2cc(C)on2)cc1Cl | – | 124% |
| CC1(C)[C@H](O[C@H]2O[C@H](C(=O)O)[C@@H](O)[C@H](O)[C@H]2O[C@@H]2O[C@H](C(=O)O)[C@@H](O)[C@H](O)[C@H]2O)CC[C@@]2(C)[C@H]1CC[C@]1(C)[C@H]2C(=O)C=C2[C@H]3C[C@@](C)(C(=O)O)CC[C@]3(C)CC[C@]21C | – | 123% |
| O=C(NCc1ccccc1)[C@H](Cc1ccccc1)NC(=O)[C@@H]1O[C@@H]1C(=O)NCCc1ccc(O)cc1 | – | 90.2% |
| COc1cccc2c1C(=O)c1c(O)c3c(c(O)c1C2=O)C[C@@](O)(C(=O)CO)C[C@@H]3O[C@H]1C[C@H](N)[C@@H](O)[C@H](C)O1 | 2090 nM (active) | – |
| O=C1c2cccc(O)c2C(=O)c2c(O)cc(CO)cc21 | – | 96.5% |
| Cc1ccc([N+](=O)[O-])cc1S(=O)(=O)N(C)N=Cc1cnc2ccc(Br)cn12 | 59 nM (active) | – |
| CCS(=O)(=O)Nc1ccc2[nH]c(O)c(C(=Nc3ccc(CN4CCCCC4)cc3)c3ccccc3)c2c1 | 833 nM (active) | – |

| Structure (SMILES) | Potency | viability (% of DMSO) |
| --- | --- | --- |
| CC(C=CC1=C(C)CCCC1(C)C)=CC=CC(C)=CC(=O)Nc1ccc(O)cc1 | 17100 nM (active) | – |
| Cn1cnc(=N)c2[nH]cnc21 | 235 nM (active) | – |
| O=S(=O)(O)CCSSCCS(=O)(=O)O | – | 104% |
| Oc1ccc(-c2ccc(-c3cc(Nc4cccc(CNC5CC5)c4)n[nH]3)cc2)c(O)c1 | 4690 nM (active) | – |
| Cc1cnc(Nc2ccc(N3CCN(C)CC3)cc2)nc1Nc1cccc(S(=O)(=O)NC(C)(C)C)c1 | 6620 nM (active) | – |
| COC1=C(OC)C(=O)C(CC=C(C)CCC=C(C)CCC=C(C)CCC=C(C)CCC=C(C)CCC=C(C)CCC=C(C)CCC=C(C)CCC=C(C)CCC=C(C)C)=C(C)C1=O | – | 115% |
| CCc1c(O)cc(O)c(C(=O)c2ccc(OCCN3CCOCC3)c(OC)c2)c1CC(=O)N(CCOC)CCOC | 1050 nM (active) | – |
| CCCCOc1ccc(C(=O)Nc2ccc(F)cc2F)cc1 | – | 117% |
| C=CC(=O)Nc1cccc(Nc2nc(NC3CCC(N(C)C)CC3)nc3c2ncn3C(C)C)c1 (stereo not given) | 1870 nM (active) | – |
| C[C@@]12C(=O)OC(=O)[C@@]1(C)C1CCC2O1 | 662 nM (active) | – |
| CC(C)(C)c1nc2c3cc[nH]c(=O)c3c3cc(F)ccc3c2[nH]1 | 1660 nM (active) | – |
| CN(C)CC[C@H](c1ccc(Cl)cc1)c1ccccn1 | – | 103% |
| CC(C)N1[N]C(=C2C=c3cc(O)ccc3=N2)c2c(N)ncnc21 | 235 nM (active) | – |
| CCCCCCCCCCCCc1ccc(S(=O)(=O)Nc2nncs2)cc1 | – | 91.8% |
| Cn1cc(CNCC2CCN(c3ncc(C(=O)NO)cn3)CC2)c2ccccc21 | 41.8 nM (active) | – |
| CS(=O)(=O)N1CCc2c(-c3cnc(N)nc3)nc(N3CCOCC3)nc21 | 1050 nM (active) | – |
| Oc1ccc([C@@H]2Oc3ccc(O)cc3[C@@H]3CCC[C@@H]32)cc1 | 33200 nM (active) | – |
| CCOC(=O)N1CCN([N+]([O-])=NOc2ccc([N+](=O)[O-])cc2[N+](=O)[O-])CC1 | 1050 nM (active) | – |
| CC(C)OC(=O)[C@H](C)N[P@](=O)(OC[C@H]1O[C@@H](n2ccc(=O)[nH]c2=O)[C@](C)(F)[C@H]1O)Oc1ccccc1 | – | 99% |
| CC[C@H]1OC(=O)[C@H](C)[C@@H](O[C@H]2C[C@@](C)(OC)[C@@H](O)[C@H](C)O2)[C@H](C)[C@@H](O[C@@H]2O[C@@H](C)C[C@H](N(C)C)[C@@H]2O)[C@](C)(O)C[C@@H](C)C(=O)[C@H](C)[C@@H](O)[C@]1(C)O | – | 111% |
